Source: PubChem
IL1B NFkB inh = blocks IL-1B driven NFkB nuclear translocation in HUVEC cells; AID 796; HUVEC IL-1B NFkB p65 nuclear translocation imaging; hit rate 0.43% among 94,000; inhibition, % at 2 µM;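 active means inhibition above about 30% together with a positive call from visual inspection of the well image, limit read from the data; inconclusive means inhibition above a set limit but visual check negative; inactive means inhibition not above a set limit, visual check negative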;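 further: nuclear over cytoplasmic p65 intensity ratio measured by imaging; 0% = IL-1B stimulated DMSO wells and 100% = unstimulated DMSO wells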
Phagocyt inh = macrophage phagocytosis inhibition; AID 1029; hit rate 0.07% among 110,000; inhibition, % at 5 µM; J774A.1 macrophage IgG-bead phagocytosis, imaging;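 active means inhibition above the mean of the plate negative controls plus 5 SD, cut at about 13% in these data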;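 further: phagocytic index as fraction of beads internalized from green versus red external bead signal; plate controls were DMSO negative control for no effect and cytochalasin-D positive control for full effect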
PTK2B oligo ant = Pyk2 (human) oligomerization antagonism | Q293 cells, Pyk2 FERM NanoBiT luminescence; stronger effect = lower value | z-score (the deposit names both 25 µM and 10 µM) | hit rate 0.83% among 99,000;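 active means Z-score of -3 or lower, scaled per plate to the spread of control and sample wells; inactive means z-score above -3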;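 further: negative z-score means lost luminescence so less FERM oligomerization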
NFkB transloc pot = enhances IL-1B driven NFkB nuclear translocation. hit rate 0.3% among 94,000. AID 819. HUVEC IL-1B NFkB p65 nuclear translocation imaging. activation, % at 2 µM;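 active means activation above 40%, about the mean plus 3 SD, also judged a hit on visual image review; inconclusive means activation above 40% but not a hit on visual review; inactive means activation not above 40% and no visual hit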;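 further: percent activation is computed from the nuclear over cytoplasmic p65 intensity ratio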
IL1B cytotox = toxic to HUVEC cells under IL-1B stimulation | HUVEC cell count loss, Hoechst imaging, IL-1B stimulated | cell count reduction, % at 2 µM | hit rate 0.41% among 94,000 | AID 845;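 active means cell count reduction more than 3 SD above the screen-wide mean, cut at about 70% in these data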;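 further: normalized per plate to untreated control cells as the no-loss baseline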
* hit, by the source's call; ? = inconclusive; . = no result given; [ ] = remark or other dose. Compounds with a hit are over-represented: about 1.4% of the library has one in this group of screens.

SMILES	IL1B NFkB inh	Phagocyt inh	PTK2B oligo ant	NFkB transloc pot	IL1B cytotox
CCc1nnc(NC(=O)C2Cc3ccccc3CN2S(=O)(=O)c2ccc(C)cc2)s1 (stereo not drawn)	15	.	-3*	-15	-2
c1ccc(CNc2ncnc3nc[nH]c23)cc1	-5	0	.	5	-1
COc1ccccc1NC(=O)N1CCN(c2ccccc2F)CC1	4	-1	-0.45	-4	2
COC(=O)C(=O)Nc1nnc(COc2ccccc2)s1	7	.	0.79	-7	14
CCCCn1ccnc1C(=O)c1cc(S(=O)(=O)N2CCOCC2)ccc1C	55*	-1	0.27	-55	-12
O=C(OC1CCN(c2ncc(C(F)(F)F)cc2Cl)CC1)c1cccc(C(F)(F)F)c1	1	-2	0.07	-1	54
O=C(O)c1ccc(N2C(=O)CC(SC(=Nc3ccccc3)Nc3ccccc3)C2=O)cc1 (stereo not drawn)	.	-4	.	.	.
C=CCOC(=O)C1=C(C)NC(C)=C(C(=O)OCC=C)C1c1ccc(O)cc1	.	0	-3.5*	.	.
O=C(CCN1Cc2ccccc2C1)c1ccc2c(c1)OCCO2	-5	0	-0.72	5	-51
Cc1ccc(-c2nc(NC(=O)c3nn(C)cc3[N+](=O)[O-])sc2C)cc1	24	.	-2.7	-24	26
COC(=O)/C(=C\Nc1ccc(Cl)c2ccccc12)c1ncc(C(F)(F)F)cc1Cl	1	0	-3.4*	-1	20
COc1ccc(C2CC(c3cccs3)=NN2S(=O)(=O)c2ccc(C)cc2)cc1 (stereo not drawn)	2	.	-0.49	-2	-11
CC(=O)N1CCN(c2ccc(NC(=O)c3ccc4c(c3)OCCO4)cc2)CC1	0	-1	-0.06	0	-5
CCOc1ccccc1N(CC(=O)OC)S(C)(=O)=O	98*	0	0.54	-98	71*
CCOC(=O)c1nn(-c2ccccc2)c(C#N)c1NC(=O)c1nn(CC)cc1Br	-2	0	-3.5*	2	-11
CCOC(=O)c1[nH]c2cc3c(cc2c1NC(=O)CN1CCC(C)CC1)OCO3	98*	.	-0.7	-98	86*
COc1ccc(OC)c(C2C3=C(CCCC3=O)Nc3nnnn32)c1 (stereo not drawn)	.	-10	.	.	.
CCc1oc(C(=O)O)cc1CN(CC)CC	-3	-1	0.99	3	14
Cn1cc([N+](=O)[O-])c(C(=O)Nc2nc(-c3ccc(Cl)cc3)cs2)n1	77*	0	-1.7	-77	-10
O=S(=O)(C/C(=C/CO)S(=O)(=O)c1ccccc1)c1ccccc1	51*	4	-0.78	-51	3
Cc1noc(C)c1C(=O)OCC(=O)c1ccc[nH]1	13	0	1.4	-13	1
CC1CCN(C(=O)CSc2nnc(CNc3ccc(F)cc3)n2Cc2ccco2)CC1	32*	-2	2.3	-32	84*
CN(CCC#N)C(=O)c1ccc(CNS(=O)(=O)c2ccc(F)cc2)cc1	100*	0	0.01	-100	86*
Cc1ccc2c(C)ccc(O)c2n1	1	0	0.57	-1	76*
O=C(c1ccc2c(c1)OCO2)N1CCN(c2ccc(Cl)cc2)CC1	-4	0	0.07	4	15
SMILES	IL1B NFkB inh	Phagocyt inh	PTK2B oligo ant	NFkB transloc pot	IL1B cytotox
Cc1onc(-c2ccccc2)c1-c1nc2ccccc2c(=O)o1	-8	.	-0.4	8	28
COc1ccc(C2C3=C(CC(C)(C)CC3=O)Oc3ncn(Cc4ccccc4)c(=N)c32)cc1 (stereo not drawn)	-4	1	-3.7*	4	-17
Cc1csc(NC(=O)c2ccccc2C(=O)O)n1	25	-2	-0.27	-25	86*
Cn1ncc(Cl)c1C(=O)Nc1nc2ccc(Cl)cc2s1	.	-11	.	.	.
O=c1[nH]c(=O)n(Cc2ccccc2)c2c1C(C(F)(F)F)(C(F)(F)F)N=C(c1ccco1)N2	12	.	-3.5*	-12	-10
COC(=O)c1c(-c2ccc(C)cc2)csc1NC(=S)NC(=O)c1cc(OC)cc(OC)c1	.	-8	.	.	.
Cc1ccc(S(=O)(=O)N2CCOCC2)cc1C(=O)O	.	0	1.3	.	.
Nc1ccc(Br)c2c1C(=O)c1ccccc1C2=O	6	.	.	-6	-24
CCc1nnc(NC(=O)C2Cc3ccccc3CN2S(=O)(=O)c2cccs2)s1 (stereo not drawn)	-15	0	-1.7	15	-12
CCCCC[n+]1ccn(-c2nc3ccccc3nc2[N-]S(=O)(=O)c2ccc(C)cc2)c1	98*	.	0.17	-98	82*
O=C(c1sc2ccccc2c1Cl)N(Cc1ccccc1)C1CCS(=O)(=O)C1 (stereo not drawn)	66*	0	-2.5	-66	10
CCc1ccc(-n2c(SCc3c(C)noc3C)nnc2-c2ccncc2)cc1	-66	0	0.95	67*	17
O=S(=O)(Nc1ccc(Cc2ccncc2)cc1)c1ccc(Cl)c(Cl)c1	12	.	-3*	-12	-8
COc1cccc(CNCCNC(=O)c2ccco2)c1OC	-42	0	0.24	42*	-26
Cc1cccc2cc(C#N)c(SCCN3CCCCC3)nc12	97*	.	.	-97	84*
COc1ccc(OC)c(-n2c(-c3ccc(C)cc3)n[nH]c2=S)c1	23	.	-0.15	-23	88*
CCN(c1ccccc1)S(=O)(=O)c1ccc(NCC2COc3ccccc3O2)nc1 (stereo not drawn)	-10	.	-2.6	10	-22
COc1cccc(OCCCCSc2ncccn2)c1	-4	-2	0.67	4	12
O=C(Nc1ccc(OCC(=O)N2CCN(S(=O)(=O)c3ccccc3)CC2)cc1)c1ccco1	-18	4	0.57	18	-57
Cc1cc(C)nc(NS(=O)(=O)c2ccc(NC(=O)c3ccc(S(=O)(=O)N4CCOCC4)cc3)cc2)n1	0	.	-0.1	0	-9
O=C(O)C1C2C=CC(O2)C1C(=O)Nc1ccc(S(=O)(=O)Nc2ccccc2)cc1 (stereo not drawn)	21	-1	-0.01	-21	-2
CC(C)n1c(SCC(=O)Nc2nc3ccccc3s2)nc2c1c(=O)n(C)c(=O)n2C	7	.	-3.7*	-7	6
CCOC(=O)c1ccccc1N/C=C1\CCCCC1=O	-9	.	-0.2	9	-15
O=C(CSc1ccc(-c2ccccc2)nn1)N1CCCc2ccccc21	.	-11	.	.	.
O=C(Nc1ccc(-c2cn3ccsc3n2)cc1)c1ccc(F)c(S(=O)(=O)N2CCOCC2)c1	5	0	-3.7*	-5	-13
SMILES	IL1B NFkB inh	Phagocyt inh	PTK2B oligo ant	NFkB transloc pot	IL1B cytotox
CCN1CCN(C(=O)Nc2ccccc2OC)CC1	4	.	0.28	-4	92*
O=c1[nH]c2ccc(Cl)cc2c(-c2ccccc2)c1N1CCOCC1	.	1	.	.	.
COc1cc(OC)cc(C(=O)NN2CCCCC2)c1	56*	-1	-0.28	-56	-4
COc1ccc(NC(=O)C2CC(=O)N(c3cccc(C)c3C)C2)cc1 (stereo not drawn)	.	0	0.38	.	.
O=C(c1cccc(C(F)(F)F)c1)N1CCOC12CCN(c1ncc(C(F)(F)F)cc1Cl)CC2	33*	2	1.5	-33	-15
CC(C)Cn1c(SCC(=O)NC(=O)NC2CCCC2)nc2ccccc21	-22	-1	-3.4*	22	-2
